About 16,000 (7.3%) of roughly 220,000 compounds were called active. Roughly 25% stayed inconclusive and do not appear here. The list comes from a sample in which actives are over-represented; it also holds similar structures and randomly drawn compounds. A call without a number means that no potency is given here. A number with no mark means an inactive call. Calls come from the whole dose curve; as a rule, active = well fitted inhibition curve with a large enough effect (not every such curve was filed as active); inconclusive = small, poorly fitted or top-dose-only effect, or another doubt; inactive = no such curve, though single readings can be large or run the other way.
Potency is the fitted concentration of half-maximal effect.

Aldehyde dehydrogenase 1A1 (Homo sapiens), sequence (P00352 whole entry, looked up): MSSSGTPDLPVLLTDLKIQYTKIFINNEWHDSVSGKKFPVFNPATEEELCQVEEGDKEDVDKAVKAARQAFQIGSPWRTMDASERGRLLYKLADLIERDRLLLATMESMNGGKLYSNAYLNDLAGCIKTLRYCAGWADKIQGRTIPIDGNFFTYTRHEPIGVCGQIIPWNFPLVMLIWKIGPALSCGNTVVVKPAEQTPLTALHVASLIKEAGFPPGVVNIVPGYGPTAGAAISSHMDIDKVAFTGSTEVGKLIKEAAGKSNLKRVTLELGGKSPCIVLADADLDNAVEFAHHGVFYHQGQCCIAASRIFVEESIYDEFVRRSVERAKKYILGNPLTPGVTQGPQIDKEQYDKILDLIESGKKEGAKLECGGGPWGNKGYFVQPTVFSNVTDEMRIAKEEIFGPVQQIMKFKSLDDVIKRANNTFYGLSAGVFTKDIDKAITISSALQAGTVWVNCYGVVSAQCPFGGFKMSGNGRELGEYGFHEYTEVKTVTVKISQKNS

The assay addresses Aldehyde dehydrogenase 1A1 (Homo sapiens) (UniProt P00352). As to the kind of experiment: qHTS Assay for Inhibitors of Aldehyde Dehydrogenase 1 (ALDH1A1). As to conditions: Purified ALDH1A1, NADH fluorescence, propionaldehyde substrate; series mostly up to 75.3 µM. Background: In qHTS, concentration-response curves come from the screen itself.
As to `CC(=O)c1cc(C#N)c(N2CC(C)OC(C)C2)nc1C` (centres undefined), the Potency result is “inactive”.

As for `CCOc1ccc2nc(C(=O)N3CCCC(C)C3)sc2c1` (centres undefined), the Potency was 14.1 µM (active).

For the compound `CCN(CC)CCN1C(=O)C(=O)/C(=C(/O)c2ccccc2)C1c1ccccc1F` (centres undefined), the Potency entry is “inactive”.

`Cc1cccc(NC(=S)NCCN(C2CCCCC2)C2CCCC2)c1`: the Potency entry was “inactive”.

In the case of `CCN(CC(=O)NC1CCS(=O)(=O)C1)S(=O)(=O)c1ccccc1` (centres undefined), the Potency result was “inactive”.

In the case of `CC1CCCC(NC(=O)c2cccc(N3CCCC3=O)c2)C1C` (centres undefined), the Potency entry was “inactive”.

Consider `O=C(CSCc1ccc(Cl)cc1)N1CCN(Cc2ccc3c(c2)OCO3)CC1`, for which the Potency entry was “inactive”.

Regarding `O=C(NCCCN1CCN(Cc2ccccc2)CC1)C1CCN(S(=O)(=O)N2CCCC2)CC1`, the Potency result is “inactive”.

As to `Cn1c(CC2Sc3ccccc3NC2=O)nnc1SCC(=O)c1ccc(Cl)cc1` (centres undefined), the Potency is 3.98 µM (active).

In the case of `COc1ccc(C(=O)CSc2nc(C)cc(C)n2)cc1[N+](=O)[O-]`, the Potency was 2.24 µM (active).

Take `c1ccc(-c2ccccc2OCCN2CCCCC2)cc1`: the Potency result was “inactive”.

As to `COc1cc(/C=N/O)ccc1OCc1ccc([N+](=O)[O-])cc1`, the Potency entry is “inactive”.

Turning to `CSc1cc(C)[nH]c(=O)n1`, the Potency result was “inactive”.

As to `CC(=O)N1CCN(S(=O)(=O)c2cccc(C(=O)NC3CCC(C)CC3)c2)CC1` (centres undefined), the Potency result was “inactive”.

For the compound `Cc1ccc(C(=O)N2CCN(S(=O)(=O)N3CCOCC3)CC2)cc1`, the Potency result was “inactive”.

As to `Cc1ccc(Nc2nc(CSc3nnnn3-c3ccccc3)cc(=O)[nH]2)cc1`, the Potency is 22.4 µM (active).

In the case of `CC(=C/c1ccccc1)/C=N/NC(=O)c1cc(C)oc1C`, the Potency result is “inactive”.

For the compound `CCOc1ccc(NS(=O)(=O)c2ccc(C)c(C(N)=O)c2)cc1`, the Potency entry is “inactive”.

With `Cc1cc(C)c(OCCN2CC(C)OC(C)C2)c(Br)c1` (centres undefined), the Potency entry is “inactive”.

`CCN(CC(=O)NCCc1ccccc1)S(=O)(=O)c1ccccc1`: the Potency is 35.5 µM (active).

As to `CNC(=O)CSc1nnnn1-c1ccc(C)cc1C`, the Potency result is “inactive”.

With `O=C(c1cccc(S(=O)(=O)N2CCOCC2)c1)N1CCOCC1`, the Potency result was “inactive”.

Consider `FC(F)(F)c1cccc(Cc2noc(CN3CCC(N4CCCCC4)CC3)n2)c1`, for which the Potency entry is “inactive”.

On to `Cn1cnnc1SCC(=O)Nc1ccc(N2CCOCC2)cc1`, for which the Potency result is “inactive”.

Regarding `COc1ccc(N2CCN(Cc3ccc(Br)s3)CC2)cc1`, the Potency was 25.1 µM (active).

Take `CCN(CC(=O)NC(=O)NCc1ccccc1)Cc1nc2ccccc2c(=O)[nH]1`: the Potency result is “inactive”.

As for `CCCN(CC(=O)Nc1ccc(OC)c(OC)c1)CC(=O)Nc1ccc(F)c(F)c1F`, the Potency result is “inactive”.

On to `C=CCNC(=O)/C(=C\c1cccc([N+](=O)[O-])c1)NC(=O)c1ccccc1`, for which the Potency entry is “inactive”.

`Cc1ccc2nc(CC(=O)c3ccc4ccccc4c3)c(=O)[nH]c2c1`: the activity, negative = inhibition was 12.1% [at 13.5 µM].

The values above are taken from PubChem BioAssay AID1030 (National Center for Advancing Translational Sciences (NCATS), 2008).
